High-throughput results deposited in PubChem BioAssay by Broad Institute.
aSyn 5UTR act – Activators via SNCA 5'UTR binding, MLPCN; 300,000 tested, 7.1% active; activity score, % (tested at 7.5 µM), hits read low; alpha-synuclein 5'UTR reporter, activators screen; AID 1814, 2009; in the data active = activity score below about -60%
An asterisk follows results filed as active. The list is a sample of the results.

SMILES	aSyn 5UTR act
Cn1c(COc2ccc(F)cc2)nc2ccccc21	-121.3*
Cn1nccc1C(=O)Nc1sc2c(c1C(N)=O)CCCC2	-126.4*
Clc1ccc(N2CCN(c3cnc4ccccc4n3)CC2)cc1	-137.3*
COc1ccc2cc3cc(C(=O)NCCCN4CCc5ccccc5C4)sc3nc2c1	-198.0*
CCCCSc1nnc(-c2ccc(OC)cc2)n1C	-132.6*
Nc1c(C(=O)Nc2ccc3c(c2)OCCO3)nnn1Cc1ccc(F)cc1	-178.8*
O=C1CS/C(=N/N=C/c2ccccc2)N1Cc1ccco1	-81.3*
Fc1cccc(/C=N/NC(=S)Nc2ccccc2Cl)c1	-230.5*
CN1CCN(C(c2ccc(Cl)cc2)c2cc(Cl)c3cccnc3c2O)CC1 (stereo not drawn)	77.1
O=C(COC(=O)C1COc2ccccc2O1)NC(=O)NC1CCCC1 (stereo not drawn)	-72.5*
O=C(NCC1COc2ccccc2O1)c1ccccc1 (stereo not drawn)	-137.0*
O=C(Nc1cccc2ncccc12)c1ccc(-c2ccc(Br)cc2)o1	-79.2*
Cc1cc([N+](=O)[O-])ccc1NC(=O)c1csc(C)c1C	-97.8*
CCCCN(CC)CCCNC(=O)c1cc2c(=O)n(CC)c3ccccc3c2s1	-320.7*
COc1ccc(C(=O)Nc2nc3ccccc3c(=O)[nH]2)cc1	-126.6*
Fc1cccc(/C=N/Nc2nccnc2Cl)c1	-105.7*
O=C(Nc1cccc(-c2ccc(N3CCOCC3)nn2)c1)c1ccc(F)cc1F	-72.7*
Cc1sc(NC(=S)NC(=O)C(C)(C)C)c(C(N)=O)c1C	-67.5*
OCCc1ccc(-c2ccc(Cl)cc2)o1	-65.1*
O=C(NC1CCCCCC1)c1ccc(N2CCCC2=O)cc1	-100.6*
COc1ccccc1CNC(=O)CSc1ccccc1	-100.5*
O=C(Nc1ccccn1)c1cc2cc([N+](=O)[O-])ccc2s1	-158.2*
COc1c(C)cccc1C(=O)Nc1ccc(CN2CCCCC2)cc1	-101.0*
CN(C)c1ccc(C(O)Cc2nc3ccccc3n2C)cc1 (stereo not drawn)	-96.7*
O=C(Nc1ccc(C(=O)Oc2ccccc2)c(O)c1)c1ccccc1	-66.2*
SMILES	aSyn 5UTR act
Cc1ccc(C(=O)N2CCc3ccccc32)cc1	-112.1*
CN(C)CCNc1oc(/C=C/c2ccccc2)nc1C#N	-97.9*
COC(=O)Cc1nc(NC(=O)c2cccs2)sc1C	-81.6*
C/C(=C\c1ccccc1)C(=O)Nc1nc2ccc([N+](=O)[O-])cc2s1	-79.1*
Cc1cccc(NC(=O)Nc2cccc(C)n2)n1	-95.4*
Cc1ccc(N2C(=O)c3ccccc3C2O)nc1 (stereo not drawn)	72.7
Cc1ccccc1CS(=O)(=O)c1ncc(Cl)c(C(=O)Nc2ccc(F)cc2)n1	64.2
COc1ccc(-c2csc(N(C)C(=O)c3cccs3)n2)cc1	-125.7*
COc1ccc(-c2nc(-c3ccccn3)no2)cc1	107.4
Cc1ccc(OCC(=O)N/N=C/c2cn(Cc3ccccc3)c3ccccc23)cc1	59.5
O=C(Nc1ccc(Cl)cc1)C(Cl)C(=O)c1ccccc1 (stereo not drawn)	-79.2*
COc1cc(C(=O)N/N=C/c2ccsc2C)cc(OC)c1OC	92.1
O=C(O)c1cc(-c2c[nH]c3ccccc23)nc2cc3ccccc3cc12	-65.8*
O=C(/C=C/c1ccc(-c2ccccc2[N+](=O)[O-])o1)c1ccco1	-135.9*
CCn1cc([N+](=O)[O-])c(C(=O)Nc2nc3ccc(OC)cc3s2)n1	-83.9*
Cc1ccccc1OCc1nc2ccccc2n1C	-169.8*
O=S(=O)(c1ccccc1)n1nc(-c2ccccc2)nc1NCc1ccco1	-64.7*
C#Cc1cccc(NC(=O)CSc2nnc(-c3ccc(C(F)(F)F)cn3)o2)c1	-124.3*
Cc1ccc(C)c(NC(=O)c2cnn(-c3ccccc3)c2C)c1	-81.4*
O=C(Nc1ccc2c(c1)OCCO2)C(=O)NC1CC1	-74.2*
Cc1nn(C)c(=O)n1-c1ccc(OCc2ccccc2)cc1	-103.8*
O=C(/C=C/Nc1cccc([N+](=O)[O-])c1)c1cccs1	-279.0*
c1ccc(-c2ncc3c(ccc4ccccc43)n2)cc1	68.1
COc1ccccc1NC(=O)c1ccc2c(c1)OCO2	-125.1*
CCOc1ccc(NC(=O)c2ccco2)c([N+](=O)[O-])c1	-130.7*
SMILES	aSyn 5UTR act
COc1cccc(NC(=O)/C=C/c2ccco2)c1	-157.9*
O=C(Nc1ccc2c(c1)OCCO2)C1CCN(C(=O)c2ccc(F)cc2)CC1	-84.5*
CN(C)C(/C=C/Nc1ccc(F)cc1)=C(C#N)C#N	-63.2*
N/C(=N\OCc1ccccc1)c1nonc1N	-97.8*
Cc1cccc(NC(=O)c2n[nH]c([N+](=O)[O-])c2Br)c1C	-61.9*
COc1ccc(C(=O)Nc2cc(Cl)cc(Cl)c2)c(OC)n1	-113.7*
COc1ccc(-c2nc(NC(=O)CSc3nnc(C)s3)ns2)cc1	-70.4*
COc1ccc(OCc2cc(C(=O)N(C)CCC3CCOCC3)no2)c(Cl)c1	-75.5*
CC(=O)c1cccc(Nc2nc(-c3cccc([N+](=O)[O-])c3)cs2)c1	-222.3*
CC(=O)c1ccc(NC(=O)C2(c3ccccc3)CCOCC2)cc1	-118.0*
O=C(/C=C/c1cccs1)Nc1ccncc1	-126.1*
O=C(NNC1=NCCCCC1)Nc1ccc(Cl)cc1	-67.6*
C/C(=C\C(=O)c1ccccc1)Nc1ccc2c(c1)OCO2	-115.0*
CC(=O)Cc1nsc(Nc2ccc(C)cc2)n1	-92.6*
O=Cc1ccc(-c2nc3ccccc3s2)o1	-98.3*
COc1ccc2nc3sc(C(=O)NCCCN4CCc5ccccc5C4)cc3cc2c1	-83.7*
CCc1ccc(Nc2cnn(-c3nc4ccccc4s3)c(=O)c2Cl)cc1	-80.5*
N/C(=N\OC(=O)c1ccc2ccccc2c1)c1cccc([N+](=O)[O-])c1	-67.0*
COC(=O)c1[nH]c2c(c1C)C(=O)CC(c1cccs1)C2 (stereo not drawn)	84.6
COc1ccccc1-c1nnc2sc(-c3cc4ccccc4o3)nn12	76.3
O=C(Nc1ccccc1)Nc1cccc(Cl)c1Cl	-237.2*
Cc1csc(SCC(=O)Nc2nc3ccccc3s2)n1	-99.9*
Cc1cc(C(=O)Nc2ccc(Br)cc2)cs1	-130.1*
O=C(CCN1C(=O)/C(=C/c2ccccc2F)SC1=S)NC1C=CS(=O)(=O)C1 (stereo not drawn)	-62.2*
CC(C)CCNC(=O)c1ccccc1NC(=O)C1=CSCCO1	-119.0*
SMILES	aSyn 5UTR act
C/C(=N\NC(=O)c1sccc1-n1cccc1)c1cccs1	-80.3*
Cc1csc(NC(=O)CSc2ncc(-c3ccccc3)[nH]2)n1	-96.9*
O=C(C1CC(c2ccc(F)cc2)=NO1)N1CCCCC1 (stereo not drawn)	-141.2*
O=C(Nc1ccccc1)c1ccc2c(c1)OCCO2	-87.3*
COc1ccc(NC(=O)/C=C/c2ccccc2)cn1	-116.1*
COc1ncccc1-c1nnn(-c2ccc(C)cc2)n1	-160.6*
O=C(c1ccccc1)c1cc(-c2ccccc2)on1	-107.9*
N#C/C(=C\c1cccnc1)c1nc2c(s1)CCCC2	-140.9*
COc1ccc(NC(=O)C/C(C)=N/NC(=O)c2cccs2)c([N+](=O)[O-])c1	-111.0*
COc1cccc(Cn2c(N)c(C#N)c3nc4ccccc4nc32)c1OC	52.9
Cc1ccc(-n2nc(C)c(NC(=O)CCl)c2C)cc1	-146.4*
Cc1ccc(-n2cnc3sc(C)c(C)c3c2=O)cc1	-97.9*
CC(=O)Oc1ccc(C(=O)[C@H]2[C@H]3C(=O)N(c4ccc(C)cc4)C(=O)[C@H]3[C@@H]3C=CC=NN32)cc1	-62.4*
Cc1cc(C(=O)NC2CCCCC2)c(C)n1-c1ccc(F)cc1	-174.2*
CN(C)/C=C/C(=O)c1cnc(-c2cccc(Cl)c2)s1	-145.9*
C/C(=N\Nc1ccc([N+](=O)[O-])cc1)c1ccco1	-179.5*
